Values without a mark were called inactive. Records with an inconclusive call do not appear. Active and inactive are the calls of the source. Unless noted, the call rests on the fitted dose curve; in most records, active means well fitted curve in the direction sought with a large enough effect in the repeat runs; inconclusive means weak or mixed curves; inactive means no such curve, though single readings can be large; an effect the other way counts as inactive or inconclusive.

Assay [1] can be described thus: A CellTox Green Cytotoxicity Assay to monitor cytotoxicity in HepG2 cells - 0 hour (AID 1224882). Further: nearly all actives have a fitted effect of over 35% in size. In outline: (§1)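 Read-out is fluorescence of a cyanine dye excluded from live cells that stains DNA of dead HepG2 cells, with signal proportional to cytotoxicity. Plates were read at 0, 8, 16, 24, 32 and 40 h after compound addition.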
The nature of assay [2]: A CellTox Green Cytotoxicity Assay to monitor cytotoxicity in HepG2 cells - 32 hour (AID 1224883). Further: nearly all actives have a fitted effect of over 50% in size. An outline of the steps:
as §1

A short description of assay [3]: A CellTox Green Cytotoxicity Assay to monitor cytotoxicity in HEK293 cells - 8 hour (AID 1224884). Further: nearly all actives have a fitted effect of over 35% in size. In outline:
(§2)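 Nonlytic real-time cytotoxicity: HEK293 + CellTox Green reagent plated, 5 h preincubation, pintool compound addition (23 nL in DMSO), 37 C for 40 h, fluorescence measured at successive time points.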

The nature of assay [4]: qHTS RealTime-Glo MT Cell Viability Assay in HepG2 cells - 16 hour (AID 1224885). Further: nearly all actives have a fitted effect of over 50% in size. In outline:
(§3)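 Cells + NanoLuc/prosubstrate dispensed (600 cells/well) → 5 h at 37 C/5% CO2 → compounds in DMSO transferred → 40 h incubation at 37 C, luminescence read at 0, 8, 16, 24, 32, 40 h.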
A general note: In qHTS, concentration-response curves come from the screen itself.

A short description of assay [5]: qHTS RealTime-Glo MT Cell Viability Assay in HEK293 cells - 24 hour (AID 1224886). Further: top concentration of the series differs between compounds; nearly all actives have a fitted effect of over 50% in size. An outline of the steps: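 Tox21 10K qHTS, HEK293, 600 cells/well, RealTime-Glo reagent co-dispensed with cells; 5 h preincubation, compound by pintool, 37 C, luminescence at 0–40 h.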
Assay [6] in a line: qHTS RealTime-Glo MT Cell Viability Assay in HEK293 cells - 8 hour (AID 1224887). Further: top concentration of the series differs between compounds; nearly all actives have a fitted effect of over 50% in size. An outline of the steps:
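Cells were seeded together with NanoLuc luciferase and a prosubstrate that viable cells reduce to a luciferase substrate. After a 5 h incubation at 37 C/5% CO2, compounds were added and luminescence was measured repeatedly during 40 h of treatment.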

Assay [7] in a line: A CellTox Green Cytotoxicity Assay to monitor cytotoxicity in HEK293 cells - 16 hour (AID 1224888). Further: nearly all actives have a fitted effect of over 35% in size. An outline of the steps: as §2
A short description of assay [8]: qHTS RealTime-Glo MT Cell Viability Assay in HepG2 cells - 0 hour (AID 1224889). Further: nearly all actives have a fitted effect of over 50% in size. In outline: as §3
Assay [9] in a line: A CellTox Green Cytotoxicity Assay to monitor cytotoxicity in HepG2 cells - 8 hour (AID 1224890). Further: nearly all actives have a fitted effect of over 45% in size. An outline of the steps:
as §1

The nature of assay [10]: qHTS assay to identify small molecule antagonists of the estrogen receptor alpha (ER-alpha) signaling pathway using the BG1 cell line in the presence of 0.1 nM 17-beta-estradiol - cell viability counter screen (AID 1259241). Further: nearly all actives have a fitted effect of over 40% in size. In outline:
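Viability in VM7Luc4E2 cells after 22 hr compound exposure under 0.1 nM 17beta-estradiol stimulation, by CellTiter-Fluor.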

The nature of assay [11]: qHTS assay to identify small molecule antagonists of the androgen receptor (AR) signaling pathway using the MDA cell line in the presence of 0.5 nM R1881 - cell viability counter screen (AID 1259242). Further: nearly all actives have a fitted effect of over 45% in size. An outline of the steps:
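Counter screen for cytotoxicity run in the same wells as the AR antagonist reporter screen: MDA-kb2 cells were treated 16 hr with test compounds and 0.5 nM R1881, then live-cell protease activity was measured by fluorescence.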

The nature of assay [12]: qHTS assay to identify small molecule HDAC inhibitors (AID 1259364). Further: top concentration of the series differs between compounds; nearly all actives have a fitted effect of over 45% in size. An outline of the steps: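 Luminescence from a cell-permeant luminogenic class I/II HDAC substrate reports endogenous deacetylase activity in intact HCT-116 cells treated with compounds for 2 h.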
Assay [13] in a line: qHTS assay to identify small molecule agonists of the sonic hedgehog signaling (Shh) pathway - cell viability counter screen (AID 1259366). Further: nearly all actives have a fitted effect of over 50% in size. In outline:
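Stable Gli1-Luc NIH/3T3 clone, 2,000 cells/well. Compound exposure 24hr at 37C. Read-out: CellTiter-Fluor fluorescence.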

Assay [14] can be described thus: qHTS assay to identify small molecule antagonists of the sonic hedgehog signaling (Shh) pathway - cell viability counter screen (AID 1259367). Further: nearly all actives have a fitted effect of over 55% in size. In outline: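 Using CellTiter-Fluor, viability of Gli1-Luc reporter 3T3 cells is read by fluorescence in the wells used for the Shh luciferase assay. Treatment lasts 23 hr with conditioned medium, then reagent 1 hr at 37C.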

A short description of assay [15]: qHTS assay to identify small molecule agonists of the sonic hedgehog signaling (Shh) pathway (AID 1259368; calls by dose curve;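 further: NIH/3T3-derived 3T3Gli1-Luc cells carrying a stable Gli1-driven firefly luciferase reporter; series mostly up to about 92 µM; nearly all actives have a fitted effect of over 15% in size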). An outline of the steps: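 3T3Gli1-Luc (NIH/3T3 clone, stable Gli1-Luc); 4 hr pre-incubation, then cpd in DMSO 24 hr, 37 C/5% CO2; luciferase reagent 30 min RT; luminescence.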
A short description of assay [16]: qHTS assay to identify small molecule antagonists of the sonic hedgehog signaling (Shh) pathway (AID 1259369; calls by dose curve; further: nearly all actives have a fitted effect of over 45% in size). An outline of the steps: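 3T3Gli1-Luc, conditioned-medium-stimulated, 24hr cpd, 37C/5% CO2; Gli1-driven firefly Luc luminescence after 30min RT with luciferase reagent. Cells plated 4hr before cpd.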
For assay [17], the target named is Androgen receptor (Homo sapiens) (UniProt P10275). As to the kind of experiment: qHTS assay to identify small molecule antagonists of the androgen receptor (AR) signaling pathway using the MDA cell line in the presence of 0.5 nM R1881 (AID 1259243). Further: nearly all actives have a fitted effect of over 50% in size. Further: potency means the concentration at half of the fitted maximal effect. An outline of the steps: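 Luciferase luminescence is the read-out: compounds are tested for suppressing 0.5 nM R1881-driven MMTV reporter activity in MDA-kb2 cells after 16 hr at 37C.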
Sequence of Androgen receptor (Homo sapiens) (P10275 whole entry, looked up): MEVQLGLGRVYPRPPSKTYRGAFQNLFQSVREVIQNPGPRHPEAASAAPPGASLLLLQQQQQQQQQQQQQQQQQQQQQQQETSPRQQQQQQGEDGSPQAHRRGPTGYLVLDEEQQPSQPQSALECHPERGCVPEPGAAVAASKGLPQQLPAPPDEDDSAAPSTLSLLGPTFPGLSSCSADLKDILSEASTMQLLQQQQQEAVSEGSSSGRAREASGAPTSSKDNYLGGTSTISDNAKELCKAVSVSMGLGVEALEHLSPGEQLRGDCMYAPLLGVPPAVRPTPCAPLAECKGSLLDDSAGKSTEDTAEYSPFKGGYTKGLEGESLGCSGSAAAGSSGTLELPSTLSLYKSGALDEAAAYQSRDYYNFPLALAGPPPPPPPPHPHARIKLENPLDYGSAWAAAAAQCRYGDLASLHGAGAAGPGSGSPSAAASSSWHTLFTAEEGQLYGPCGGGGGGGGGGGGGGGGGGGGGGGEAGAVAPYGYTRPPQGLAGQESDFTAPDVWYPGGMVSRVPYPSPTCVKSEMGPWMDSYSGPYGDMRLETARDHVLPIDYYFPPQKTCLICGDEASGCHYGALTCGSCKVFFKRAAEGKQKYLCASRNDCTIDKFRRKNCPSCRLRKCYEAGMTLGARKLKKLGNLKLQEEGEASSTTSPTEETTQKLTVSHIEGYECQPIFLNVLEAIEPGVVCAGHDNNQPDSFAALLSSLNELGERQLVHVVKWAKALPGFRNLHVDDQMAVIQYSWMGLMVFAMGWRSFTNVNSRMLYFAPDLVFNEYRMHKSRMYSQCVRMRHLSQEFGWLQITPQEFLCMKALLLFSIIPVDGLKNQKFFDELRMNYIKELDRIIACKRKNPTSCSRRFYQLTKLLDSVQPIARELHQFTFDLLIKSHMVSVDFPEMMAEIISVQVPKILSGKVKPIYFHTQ

Assay [18] concerns the target Estrogen receptor (Homo sapiens) (UniProt P03372). The assay is described as follows: qHTS assay to identify small molecule antagonists of the estrogen receptor alpha (ER-alpha) signaling pathway using the BG1 cell line in the presence of 0.1 nM 17-beta-estradiol (AID 1259244). Further: nearly all actives have a fitted effect of over 50% in size. An outline of the steps: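 Cells: VM7Luc4E2, endogenous ER-alpha, 4x ERE-luc stable. Pre-culture 5 d, phenol red-free, charcoal-stripped FBS. Plated 24 h, compound + E2 0.1 nM final, 22 h 37C/5% CO2. Readout ONE-Glo luminescence.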

A short description of assay [19]: qHTS assay to identify small molecule phospholipidosis (PLD) inducers (AID 1259344; active means well fitted curve in the direction sought with a large enough effect; an effect the other way counts as inactive or inconclusive). In outline:
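Fluorescent phospholipid staining (LipidTOX Red) measured by automated microscopy in fixed HepG2 cells after 24 h treatment; nuclei counterstained with Hoechst 33342; amiodarone as reference inducer.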

Assay [20] in a line: qHTS assay to identify small molecule HDAC inhibitors - cell viability counter screen (AID 1259365). In outline: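 Cytotoxicity was gauged in wild-type HCT-116 cells after a brief 2hr treatment with DMSO-dissolved compounds at 37C and 5% CO2, using CellTiter-Glo luminescence developed for 30min at room temperature.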

Sequence of Estrogen receptor (Homo sapiens) (P03372 whole entry, looked up): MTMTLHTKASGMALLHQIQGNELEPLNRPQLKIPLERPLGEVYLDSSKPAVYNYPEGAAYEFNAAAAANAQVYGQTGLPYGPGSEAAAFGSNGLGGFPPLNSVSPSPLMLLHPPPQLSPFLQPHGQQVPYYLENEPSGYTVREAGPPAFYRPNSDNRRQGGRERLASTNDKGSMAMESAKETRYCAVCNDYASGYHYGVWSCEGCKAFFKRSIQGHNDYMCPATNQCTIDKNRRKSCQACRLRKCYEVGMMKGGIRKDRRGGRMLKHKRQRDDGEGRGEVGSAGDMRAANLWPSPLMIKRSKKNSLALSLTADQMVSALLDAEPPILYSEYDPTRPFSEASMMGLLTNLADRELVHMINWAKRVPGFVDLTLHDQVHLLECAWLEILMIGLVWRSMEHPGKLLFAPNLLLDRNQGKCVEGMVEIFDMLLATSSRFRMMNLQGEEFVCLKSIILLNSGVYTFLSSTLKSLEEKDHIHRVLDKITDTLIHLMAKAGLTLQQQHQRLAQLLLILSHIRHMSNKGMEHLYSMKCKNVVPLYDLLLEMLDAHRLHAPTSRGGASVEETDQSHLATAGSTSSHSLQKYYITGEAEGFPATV

Regarding `CNCC(O)c1ccc(O)c(O)c1` (stereo not given), the Potency result in assay [1], in assay [2], in [5], in assay [6], in assay [8] and in assay [12] was “inactive” each time. The Potency result in assay [13], in assay [14] and in [16] was “inactive” throughout. The compound was called inactive in [3], in [4], in [7], in [9], in [10] and in assay [11]. The result in [15] was inactive.

`O=S(=O)(O)c1cccc2ccccc12`: the Potency entry in assay [1], in [2], in [5], in assay [6], in [8] and in [12] was “inactive” throughout. The Potency result in assay [13], in [14] and in assay [16] was “inactive” each time. The result in [3], in assay [4], in [7], in [9], in assay [10] and in [11] was inactive.

As to `CC1(C)OC[C@@H](COC(=O)CCc2ccc(OC[C@@H](O)CNCCNC(=O)N3CCOCC3)cc2)O1`, the Potency result in [1], in [2], in assay [5], in assay [6], in assay [8] and in assay [17] was “inactive” throughout. In addition, the Potency result in assay [12], in assay [13], in assay [14] and in assay [16] was “inactive” each time. The call in assay [3], in assay [4], in assay [7], in assay [9], in [11] and in [18] was inactive. Besides, the compound was classed as inactive in assay [19], in assay [20] and in [15].

Turning to `CCCCCC(=O)OCCc1ccccc1`, the Potency entry in assay [1], in assay [2], in assay [5], in [6], in [8] and in assay [12] was “inactive” each time. Moreover, the Potency result in [13], in assay [14] and in [16] was “inactive” throughout. The outcome in [3], in [4], in [7], in assay [9], in assay [11] and in [18] was inactive. Also, the compound was classed as inactive in assay [20] and in assay [15].

Consider `CCOC(=O)C1=NOC(c2ccccc2)(c2ccccc2)C1`, for which the Potency result in [1], in [2], in assay [5], in assay [6], in [8] and in assay [12] was “inactive” each time. Moreover, the Potency entry in [13] and in [14] was “inactive” throughout. Besides, the compound was called inactive in [3], in [4], in assay [7], in assay [9], in assay [11] and in [18]. The call in assay [15] was inactive.

Turning to `COc1cccc(OC)c1C(=O)N[C@@H]1C(=O)N2[C@@H]1SC(C)(C)[C@@H]2C(=O)O`, the Potency result in assay [1], in assay [2], in assay [5], in [6], in assay [8] and in assay [12] was “inactive” each time. Also, the Potency entry in assay [13], in assay [14] and in assay [16] was “inactive” in each case. Besides, the compound was called inactive in assay [3], in assay [4], in [7], in assay [9], in assay [11] and in assay [19]. Also, the compound was called inactive in [20].

For `CNC(=O)Nc1ccc(Cl)c(Cl)c1`, the Potency entry in [1], in assay [2], in assay [5], in assay [6], in assay [8] and in assay [13] was “inactive” each time. Besides, the Potency result in [14] and in assay [16] was “inactive” each time. Further, the compound was classed as inactive in assay [3], in assay [4], in assay [7], in assay [10], in assay [11] and in [15]. The Potency in assay [17] is 30.6 µM (active).

Take `CO/N=C(\C(=O)N[C@@H]1C(=O)N2C(C(=O)O)=C(CSc3nc(=O)c(O)nn3C)CS[C@H]12)c1csc(N)n1`: the Potency result in assay [1], in [2], in [5], in assay [6], in assay [8] and in assay [12] was “inactive” in each case. For the same compound, the Potency result in [13] and in assay [16] was “inactive” throughout. Further, the outcome in assay [3], in assay [4], in [7], in assay [9], in assay [11] and in assay [18] was inactive. Further, the compound was called inactive in assay [19], in assay [20] and in [15].

Values taken from PubChem BioAssay (Tox21).
